Counter-ions that a name gives are not always drawn. ± gives the standard deviation of the averaged measurements.

The test system of experiment [1] is Saccharomyces cerevisiae BY4741 SeMeCo community. The experiment can be described thus: z-score of prototroph abundance vs DMSO median; higher = larger share of this subpopulation than in DMSO controls. The conditions noted are these: 10 µM; 24 h; SM minimal medium; subpopulation (auxotrophy): Prototroph. The method in brief: (§1)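 Subpopulation abundance was reported as a z-score against the median of vehicle wells. The Saccharomyces cerevisiae BY4741 community, carrying four plasmids that each restored one auxotrophy and encoded a distinct fluorescent protein, was grown 24 h in minimal SM medium in 384-well plates holding library drugs at 10 µM final. Cells were paraformaldehyde-fixed and imaged by automated confocal microscopy, with single-auxotroph fluorescent strains used for thresholds and autofluorescence correction.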

The test system is the same in experiment [2]. As to the kind of experiment: z-score of subpopulation abundance vs DMSO median, subpopulation auxotrophic for M; higher = larger share of this subpopulation than in DMSO controls. The conditions noted are these: 10 µM; 24 h; SM minimal medium; subpopulation (auxotrophy): M. The gist of the method: as §1
The test system is the same in experiment [3]. The experiment can be described thus: z-score of subpopulation abundance vs DMSO median, subpopulation auxotrophic for L; higher = larger share of this subpopulation than in DMSO controls. Conditions: 10 µM; 24 h; SM minimal medium; subpopulation (auxotrophy): L. The gist of the method:
as §1

For experiment [4] the test system is unchanged. The experiment can be described thus: z-score of subpopulation abundance vs DMSO median, subpopulation auxotrophic for U; higher = larger share of this subpopulation than in DMSO controls. Conditions: 10 µM; 24 h; SM minimal medium; subpopulation (auxotrophy): U. The method in brief: as §1
The test system is the same in experiment [5]. As to the kind of experiment: z-score of subpopulation abundance vs DMSO median, subpopulation auxotrophic for H; higher = larger share of this subpopulation than in DMSO controls. Conditions: 10 µM; 24 h; SM minimal medium; subpopulation (auxotrophy): H. The method in brief:
as §1

Experiment [6] shares this test system. As to the kind of experiment: z-score of subpopulation abundance vs DMSO median, subpopulation auxotrophic for LU; higher = larger share of this subpopulation than in DMSO controls. Conditions: 10 µM; 24 h; SM minimal medium; subpopulation (auxotrophy): LU. The method in brief:
as §1

The test system is the same in experiment [7]. As to the kind of experiment: z-score of subpopulation abundance vs DMSO median, subpopulation auxotrophic for LM; higher = larger share of this subpopulation than in DMSO controls. The conditions noted are these: 10 µM; 24 h; SM minimal medium; subpopulation (auxotrophy): LM. The method in brief: as §1
For experiment [8] the test system is unchanged. The experiment can be described thus: z-score of subpopulation abundance vs DMSO median, subpopulation auxotrophic for HM; higher = larger share of this subpopulation than in DMSO controls. The conditions noted are these: 10 µM; 24 h; SM minimal medium; subpopulation (auxotrophy): HM. The method in brief:
as §1

The test system is the same in experiment [9]. The experiment can be described thus: z-score of subpopulation abundance vs DMSO median, subpopulation auxotrophic for HU; higher = larger share of this subpopulation than in DMSO controls. Conditions: 10 µM; 24 h; SM minimal medium; subpopulation (auxotrophy): HU. The gist of the method: as §1
Experiment [10] shares this test system. The experiment can be described thus: z-score of subpopulation abundance vs DMSO median, subpopulation auxotrophic for UM; higher = larger share of this subpopulation than in DMSO controls. Conditions: 10 µM; 24 h; SM minimal medium; subpopulation (auxotrophy): UM. The method in brief: as §1
The test system is the same in experiment [11]. As to the kind of experiment: z-score of subpopulation abundance vs DMSO median, subpopulation auxotrophic for HLU; higher = larger share of this subpopulation than in DMSO controls. Conditions: 10 µM; 24 h; SM minimal medium; subpopulation (auxotrophy): HLU. The gist of the method: as §1
Experiment [12] shares this test system. The experiment can be described thus: z-score of subpopulation abundance vs DMSO median, subpopulation auxotrophic for HLM; higher = larger share of this subpopulation than in DMSO controls. Conditions: 10 µM; 24 h; SM minimal medium; subpopulation (auxotrophy): HLM. The method in brief: as §1
For experiment [13] the test system is unchanged. As to the kind of experiment: z-score of subpopulation abundance vs DMSO median, subpopulation auxotrophic for HUM; higher = larger share of this subpopulation than in DMSO controls. The conditions noted are these: 10 µM; 24 h; SM minimal medium; subpopulation (auxotrophy): HUM. The gist of the method:
as §1

For experiment [14] the test system is unchanged. As to the kind of experiment: z-score of subpopulation abundance vs DMSO median, subpopulation auxotrophic for LUM; higher = larger share of this subpopulation than in DMSO controls. The conditions noted are these: 10 µM; 24 h; SM minimal medium; subpopulation (auxotrophy): LUM. The gist of the method:
as §1

The test system is the same in experiment [15]. As to the kind of experiment: z-score of subpopulation abundance vs DMSO median, subpopulation auxotrophic for HLUM; higher = larger share of this subpopulation than in DMSO controls. The conditions noted are these: 10 µM; 24 h; SM minimal medium; subpopulation (auxotrophy): HLUM. The gist of the method: as §1
Experiment [16] shares this test system. The experiment can be described thus: z-score of subpopulation abundance vs DMSO median, subpopulation auxotrophic for HL; higher = larger share of this subpopulation than in DMSO controls. Conditions: 10 µM; 24 h; SM minimal medium; subpopulation (auxotrophy): HL. The gist of the method: as §1
The test system is the same in experiment [17]. As to the kind of experiment: mean cell size (pixel area) (pixels); higher = larger cells. The conditions noted are these: 10 µM; 24 h; SM minimal medium. The gist of the method:
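Mean cell pixel area per well was measured in a four-plasmid fluorescent community of Saccharomyces cerevisiae BY4741, where every plasmid complements one auxotrophy and carries a fluorescent marker. Cells from an overnight preculture at OD600 = 1.0 were diluted to OD600 = 0.3 and dispensed at 70 µl into 384-well plates acoustically predosed with drug to a final 10 µM in SM medium. Incubation lasted 24 h, followed by paraformaldehyde fixation, automated confocal imaging and analysis in Harmony. Reported figures are averaged over 3 replicates. Same SeMeCo high-content imaging drug screen: Selleck FDA-approved drugs at 10 µM, 24 h in SM medium, 384-well plates, 3 replicates.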

`COc1cc(C(C)=O)ccc1OCCCN1CCC(c2noc3cc(F)ccc23)CC1` [Iloperidone]: the “z-score of prototroph abundance” value in experiment [1] is -0.06. For the same compound, the “z-score of subpopulation abundance” value in [2] was 0.33; in experiment [3] it was 0.2; in experiment [4] it was -0.16; in experiment [5], 0.05; in experiment [6] it was -0.41; in experiment [7], 0.71. In addition, the “z-score of subpopulation abundance” value in experiment [8] is 0.05; in experiment [9], -0.38; in experiment [10], -0.39; in [11] it was -1.31; in experiment [12], 0.44; in [13], -0.98. Moreover, the “z-score of subpopulation abundance” value in experiment [14] is 0.9; in experiment [15], -0.49.

As to `Clc1ccc(COC(Cn2ccnc2)c2ccc(Cl)cc2Cl)c(Cl)c1` (stereo not drawn) [Miconazole], the “z-score of prototroph abundance” value in experiment [1] was -9.47. The “z-score of subpopulation abundance” value in experiment [2] was -7.11; in [3], -2.13; in [4] it was 2.67; in experiment [5], 27.8; in [6], 4.36; in experiment [7], -1.8. The “z-score of subpopulation abundance” value came out at 0.94 in experiment [8]; 22.4 in experiment [9]; 1.59 in experiment [10]; 7.22 in [16]; 11.1 in [11]; 12.2 in experiment [12]. The “z-score of subpopulation abundance” value in experiment [13] amounted to 6.04; in experiment [14], 0.67; in experiment [15] it was 9.68.

For the compound `Nc1c2c(nc3ccccc13)CCCC2` [Tacrine hydrochloride hydrate], in experiment [1], the “z-score of prototroph abundance” value is -0.22. Moreover, the “z-score of subpopulation abundance” value in [2] was 0.5; in experiment [3], -0.15; in experiment [4], 0; in experiment [5], -0.99; in [6] it was 0.3; in experiment [7], 0.08. For the same compound, the “z-score of subpopulation abundance” value was -0.01 in [8]; -0.42 in experiment [9]; 0.92 in [10]; -0.15 in [16]; 0.33 in [11]; 0.56 in experiment [12]. The “z-score of subpopulation abundance” value in experiment [13] was found to be 0.1; in experiment [14], 0.71; in experiment [15], 0.45.

For `Cc1c(-c2ccccc2)oc2c(C(=O)OCCN3CCCCC3)cccc2c1=O` [Flavoxate HCl], in experiment [17], the mean cell size came out at 12 ± 0.18. In addition, the “z-score of prototroph abundance” value in [1] was -0.85. Moreover, the “z-score of subpopulation abundance” value in experiment [2] was 0.25; in experiment [3] it was 0.83; in experiment [4], 0.96; in experiment [5] it was -0.53; in [6], 1.88; in experiment [8] it was 0.21. In addition, the “z-score of subpopulation abundance” value in experiment [9] is 0.05; in experiment [10] it was 0.71; in [16] it was -0.37; in experiment [11], 1.32; in experiment [12], 0.18; in [13] it was -0.16.

With `CCC1(C)CC(=O)NC1=O` (stereo not drawn) [Ethosuximide], the “z-score of prototroph abundance” value in [1] is -0.06. The “z-score of subpopulation abundance” value in [2] was -0.27; in experiment [3], 0.6; in [4] it was 0.64; in [6], 0.79; in experiment [7], -0.21; in experiment [8], -0.5. For the same compound, the “z-score of subpopulation abundance” value in [9] was -0.46; in experiment [10] it was -0.4; in [11] it was -0.1; in experiment [12] it was 0.8; in [13], -0.44; in experiment [14] it was 1.11. In addition, the “z-score of subpopulation abundance” value in experiment [15] stood at 0.48.

In the case of `COc1ccc(C(=O)NCc2ccc(OCCN(C)C)cc2)cc1OC` [Itopride hydrochloride], the “z-score of prototroph abundance” value in experiment [1] was -0.3. The “z-score of subpopulation abundance” value in experiment [2] was 0.65; in [3], 0; in experiment [4], -0.45; in [5] it was -0.37; in [6], 0.56; in experiment [7], 0.86. Also, the “z-score of subpopulation abundance” value is 0.17 in experiment [8]; 0.11 in [9]; 0.38 in [10]; -0.33 in experiment [16]; 0.07 in [11]; 0.04 in experiment [12]. The “z-score of subpopulation abundance” value is 0.81 in [13] and -0.16 in experiment [15].

In [17], `CC(C[N+](C)(C)C)OC(N)=O` (stereo not drawn) [Bethanechol chloride] registered a mean cell size of 12.5 ± 0.12. The “z-score of prototroph abundance” value in experiment [1] was -0.22. Besides, the “z-score of subpopulation abundance” value is -0.79 in experiment [2]; 0.42 in experiment [3]; 0.23 in experiment [5]; 0.8 in experiment [6]; 0.89 in experiment [9]; -0.24 in experiment [16]. Further, the “z-score of subpopulation abundance” value in experiment [11] is 1.45; in experiment [12] it was 0.1; in [13], -0.33; in experiment [14] it was -0.42; in [15], -0.3.

(Values after the supplement of paper PMC8975748.)
